PubChem BioAssay (EPA / NIEHS)
Results filed as inconclusive are left out. Activity calls are given as the source filed them. Rule for the calls: active = hit-call score of the fitted dose curve at least 0.9, where 1 is the maximum; inconclusive = response in the unintended direction; inactive = score below 0.9.

What was measured:
[1] = TOX21_p53_BLA_p2_viability: Viability Assessment in the Tox21 HCT-116 p53 Agonism Beta-lactamase Assay, Phase 2 (AID 2283591);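 note: compound exposure lasted 16 h at 37 °C; actives lower the ATP signal meaning cytotoxicity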
Method in brief: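 Cytotoxicity readout: CellTiter-Glo ATP luminescence, 30 min at room temperature, after the beta-lactamase read. Cells were HCT116 exposed 16 h at 37C to compounds pin-transferred at 217-fold dilution from DMSO stocks.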

[2] = target: Cellular tumor antigen p53 (Homo sapiens) (UniProt P04637); assay: TOX21_p53_BLA_p2_ratio: Tox21 HCT-116 p53 Agonism Beta-lactamase Assay, Ratio, Phase 2 (AID 2283592)
Method in brief: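 In this cell-based reporter format, HCT116 cells were dosed with chemicals delivered from DMSO by 217-fold dilution and incubated 16 h at 37C. Emission at 460 and 530 nm after 2 h CCF4-AM loading provided the ratio, fitted upward versus DMSO.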

[3] = TOX21_p53_BLA_p3_viability: Viability Assessment in the Tox21 HCT-116 p53 Agonism Beta-lactamase Assay, Phase 3 (AID 2283593);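 note: cells exposed to compound for 16 h before reading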
Method in brief: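 Cellular ATP was quantified by CellTiter-Glo luminescence, read after 30 min at room temperature. Beforehand, HCT116 cells (4000/well) received compound 5 h post-seeding, 217-fold diluted from DMSO, then incubated 16 h at 37C.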

[4] = target: Cellular tumor antigen p53 (Homo sapiens) (UniProt P04637); assay: TOX21_p53_BLA_p3_ratio: Tox21 HCT-116 p53 Agonism Beta-lactamase Assay, Ratio, Phase 3 (AID 2283596)
Method in brief: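 HCT116 p53-bla cells (4000/well) given compound in DMSO (217-fold dilution) after 5 h, incubated 16 h at 37C. CCF4-AM substrate 2 h at room temperature; 460/530 nm emission ratio, gain fitted against DMSO.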

[5] = target: Cellular tumor antigen p53 (Homo sapiens) (UniProt P04637); assay: TOX21_p53_BLA_p5_ratio: Tox21 HCT-116 p53 Agonism Beta-lactamase Assay, Ratio, Phase 5 (AID 2283599)
Method in brief: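 Beta-lactamase reporter ratio (blue 460 nm over green 530 nm, 405 nm excitation) after 2 h CCF4-AM loading, in HCT-116 cells exposed 16 h at 37 C to compounds pinned at 217-fold dilution. Increases relative to DMSO baseline scored.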

[6] = TOX21_p53_BLA_p5_viability: Viability Assessment in the Tox21 HCT-116 p53 Agonism Beta-lactamase Assay, Phase 5 (AID 2283600)
Method in brief: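 Compounds, pinned from DMSO at 217-fold dilution, were left on the cells for 16 h. The viability endpoint was ATP content measured by CellTiter-Glo luminescence, where falling signal reflects cytotoxicity.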

[7] = target: Cellular tumor antigen p53 (Homo sapiens) (UniProt P04637); assay: TOX21_p53_BLA_p4_ratio: Tox21 HCT-116 p53 Agonism Beta-lactamase Assay, Ratio, Phase 4 (AID 2283601)
Method in brief: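 Signal is the blue/green (460nm/530nm) ratio of cleaved versus uncleaved CCF4-AM substrate, read after 2 h substrate loading. Cells were HCT116 carrying the p53-responsive beta-lactamase reporter, dosed 16 h at 37C, 5% CO2; CellTiter-Glo measured in parallel.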

[8] = target: Thyroid hormone receptor alpha (Rattus norvegicus) + Thyroid hormone receptor beta (Rattus norvegicus) (UniProt P18113+P63059); assay: TOX21_TR_LUC_GH3_Antagonist_Followup: Tox21 GH3 Thyroid Hormone Receptor Antagonism Luciferase Follow-Up Assay (AID 2283942)
Method in brief: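 Confirmatory qHTS, antagonist mode: T3 (1.0 nM final) + test cpd, 15 conc, 92 uM–5nM final, GH3 rat pituitary line, 24 h, 37C. Luc reporter, RLU vs DMSO.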

THRA (gene 7067) = THRA (gene 7067) (UniProt P10827); assay: TOX21_TRA_COA_Antagonist_Followup_ratio: Tox21 Thyroid Hormone Receptor alpha Antagonism through Coactivator Recruitment Follow-Up Assay, Ratio (AID 2283953)
Method in brief: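 520:495 nm emission ratio (excitation 340 nm) reports fluorescein-SRC-2 peptide recruitment to GST-TRα LBD by TR-FRET with Tb anti-GST antibody. Values were normalized to DMSO (0%) and T3 control wells (100%); loss of signal indicated antagonism.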

THRB (gene 7068) = THRB (gene 7068) (UniProt P10828); assay: TOX21_TRB_BLA_Antagonist_Followup_ratio: Tox21 Thyroid Hormone Receptor beta Antagonism Beta-lactamase (BLA) Follow-Up Assay, Ratio (AID 2283958)
Method in brief: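 HEK293T cells with a GAL4-TRb LBD fusion and UAS-bla reporter, 3,000 cells/well in phenol red-free DMEM with 2% charcoal-stripped FBS. Exposed 18 h at 37C to 11 concentrations in triplicate; CCF4 460:530 nm ratio after 2 h, DMSO-referenced.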

[9] = target: Retinoic acid receptor RXR-alpha (Homo sapiens) (UniProt P19793); assay: TOX21_TR_RXR_BLA_Antagonist_Followup_ratio: Tox21 Thyroid Hormone Receptor beta Retinoid X Receptor alpha (RXRa) Antagonism Beta-lactamase (BLA) Follow-Up Assay, Ratio (AID 2283972)
Method in brief: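 Beta-lactamase reporter readout as cleaved/uncleaved substrate ratio (460:530 nm) after 2 h substrate loading at room temperature. GAL4-RXRa bla HEK293T cells were exposed 16 h at 37C to 11-point compound series; loss of signal scored against DMSO baseline.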

[10] = TOX21_TR_RXR_BLA_Antagonist_Followup_viability: Viability Assessment in the Tox21 Thyroid Hormone Receptor beta Retinoid X Receptor alpha (RXRa) Antagonism Beta-lactamase (BLA) Follow-Up Assay (AID 2283979)
Method in brief: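 Follow-up compounds (11 concentrations, triplicate) were incubated 16 h at 37C/5% CO2 with HEK293T RXRa-bla cells seeded at 2,500/well in charcoal-stripped-serum medium. ATP content by CellTiter-Glo luminescence gave viability; curves fitted in both directions against DMSO.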

Chain of Cellular tumor antigen p53 (Homo sapiens) (P04637 whole entry, looked up): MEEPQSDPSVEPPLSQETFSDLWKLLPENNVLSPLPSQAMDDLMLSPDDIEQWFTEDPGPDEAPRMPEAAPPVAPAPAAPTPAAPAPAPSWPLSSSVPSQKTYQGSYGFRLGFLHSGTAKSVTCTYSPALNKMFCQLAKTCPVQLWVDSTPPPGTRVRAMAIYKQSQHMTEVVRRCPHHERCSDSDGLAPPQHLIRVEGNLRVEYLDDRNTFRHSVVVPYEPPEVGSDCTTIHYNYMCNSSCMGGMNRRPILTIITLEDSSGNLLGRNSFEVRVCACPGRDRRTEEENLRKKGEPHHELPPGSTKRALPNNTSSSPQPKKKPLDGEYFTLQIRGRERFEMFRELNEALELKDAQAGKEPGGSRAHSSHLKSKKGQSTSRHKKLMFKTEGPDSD
Chain of Retinoic acid receptor RXR-alpha (Homo sapiens) (P19793 whole entry, looked up, the tested form may be a part): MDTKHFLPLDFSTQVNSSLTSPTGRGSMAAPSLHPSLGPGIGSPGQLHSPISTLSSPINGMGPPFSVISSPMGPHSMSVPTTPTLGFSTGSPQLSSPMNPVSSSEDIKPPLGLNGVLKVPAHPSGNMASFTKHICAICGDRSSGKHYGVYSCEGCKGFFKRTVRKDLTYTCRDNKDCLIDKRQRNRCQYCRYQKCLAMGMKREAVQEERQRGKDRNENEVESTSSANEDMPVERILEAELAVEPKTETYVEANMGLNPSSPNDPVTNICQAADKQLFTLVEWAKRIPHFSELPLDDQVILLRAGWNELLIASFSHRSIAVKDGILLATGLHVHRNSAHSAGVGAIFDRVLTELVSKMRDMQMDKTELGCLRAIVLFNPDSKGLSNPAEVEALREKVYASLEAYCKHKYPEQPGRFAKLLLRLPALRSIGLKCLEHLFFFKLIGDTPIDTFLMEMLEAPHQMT
Chain of THRA (gene 7067) (P10827 whole entry, looked up, the tested form may be a part): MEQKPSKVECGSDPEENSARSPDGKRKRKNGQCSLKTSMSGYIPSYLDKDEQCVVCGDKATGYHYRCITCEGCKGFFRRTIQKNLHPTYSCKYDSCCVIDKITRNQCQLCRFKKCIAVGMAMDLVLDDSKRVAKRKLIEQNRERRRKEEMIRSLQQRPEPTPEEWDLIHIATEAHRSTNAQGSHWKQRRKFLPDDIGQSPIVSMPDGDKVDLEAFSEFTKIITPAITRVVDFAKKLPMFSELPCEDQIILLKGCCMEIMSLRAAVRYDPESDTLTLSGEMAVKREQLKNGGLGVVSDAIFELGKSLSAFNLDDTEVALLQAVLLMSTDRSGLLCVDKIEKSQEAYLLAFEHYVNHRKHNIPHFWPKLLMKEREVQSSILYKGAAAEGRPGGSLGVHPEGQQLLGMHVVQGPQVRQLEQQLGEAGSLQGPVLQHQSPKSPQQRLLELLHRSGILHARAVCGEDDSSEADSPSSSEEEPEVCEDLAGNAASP
Chain of THRB (gene 7068) (P10828 whole entry, looked up, the tested form may be a part): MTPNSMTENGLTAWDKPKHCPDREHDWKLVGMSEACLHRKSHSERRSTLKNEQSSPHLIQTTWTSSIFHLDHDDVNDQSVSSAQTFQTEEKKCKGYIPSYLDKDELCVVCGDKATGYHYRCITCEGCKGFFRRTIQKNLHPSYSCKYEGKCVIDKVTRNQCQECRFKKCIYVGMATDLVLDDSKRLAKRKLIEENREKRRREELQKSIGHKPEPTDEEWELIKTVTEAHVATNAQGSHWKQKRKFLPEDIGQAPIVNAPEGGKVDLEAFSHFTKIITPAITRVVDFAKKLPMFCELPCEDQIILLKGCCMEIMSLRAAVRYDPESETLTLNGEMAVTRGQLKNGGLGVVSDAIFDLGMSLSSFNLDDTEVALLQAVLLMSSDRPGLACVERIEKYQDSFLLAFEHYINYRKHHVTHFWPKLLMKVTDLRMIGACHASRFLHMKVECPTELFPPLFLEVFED

O=C(N[C@@H]1N=C(c2ccccc2F)c2cccc3c2N(CC3)C1=O)c1cc2ccccc2[nH]1
outcome [1]: inactive
outcome [2]: inactive
outcome [3]: inactive
outcome [4]: inactive
outcome [5]: inactive
outcome [6]: inactive
AC50 [7]: 26600 nM (active)
outcome [8]: inactive
outcome (THRA (gene 7067)): inactive
outcome (THRB (gene 7068)): inactive
outcome [9]: inactive
outcome [10]: inactive

CNC(C)[C@@H]1CC[C@@H](N)[C@@H](O[C@H]2[C@H](O)[C@@H](O[C@H]3OC[C@](C)(O)[C@H](NC)[C@H]3O)[C@H](N)C[C@@H]2N)O1 (stereo partly drawn) (tested in a mixture with another compound)
outcome [1]: inactive
outcome [2]: inactive
outcome [3]: inactive
outcome [4]: inactive
outcome [6]: inactive

CC[N+](C)(CC)CCOC(=O)C(O)(c1ccccc1)c1ccccc1
outcome [1]: inactive
outcome [2]: inactive
outcome [3]: inactive
outcome [4]: inactive
outcome [5]: inactive
outcome [6]: inactive
outcome [7]: inactive

CC(C)(O)C(Cl)(Cl)Cl
outcome [1]: inactive
outcome [2]: inactive
outcome [3]: inactive
outcome [4]: inactive
outcome [6]: inactive

O=C(Nc1ccccc1)N(Cc1ccc(Cl)cc1)C1CCCC1
outcome [1]: inactive
outcome [2]: inactive
outcome [3]: inactive
outcome [4]: inactive
outcome [5]: inactive
outcome [6]: inactive
outcome [7]: inactive

C[C@]12CC[C@H](O)C[C@H]1CC[C@@H]1[C@@H]2CC[C@]2(C)[C@@H](c3ccc(=O)oc3)C[C@H]3O[C@]132
AC50 [1]: 859 nM (active)
outcome [2]: inactive
AC50 [3]: 978 nM (active)
outcome [4]: inactive
outcome [5]: inactive
AC50 [6]: 1040 nM (active)
outcome [7]: inactive
